According to PubChem BioAssay (EPA / NIEHS):
Results filed as inconclusive are left out. Active and inactive are the calls of the source. The calls were made as follows: active = hit-call score of the fitted dose curve at least 0.9, where 1 is the maximum; inconclusive = response in the unintended direction; inactive = score below 0.9.

System: not listed separately
Experiment: ACEA_ER_AUC_viability: ACEA Biosciences xCELLigence Real-Time Cell Analysis on Estrogen Receptor Agonism for Viability (AID 2283782);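 also: hit means loss of impedance signal meaning reduced cell growth or viability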
How it was run: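 Viability endpoint: reduced impedance area under the curve relative to DMSO, recorded by real-time electrode sensing over ~80 h of continuous exposure. Duplicate plates of T47D in hormone-depleted medium; eight concentrations, 1:4 dilutions, 100 uM maximum.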

Row | Structure (SMILES) | outcome | AC50
1 | Cc1cc(=O)[nH]c(=S)[nH]1 | inactive | 
2 | Cc1ccc(Cl)cc1 | inactive | 
3 | CNCc1cc(F)ccc1Oc1ccc(Cl)c(Cl)c1 |  | 29.9 µM (active)
4 | Nc1ccccc1N | inactive | 
5 | CN1CCN(Cc2cc(-c3ccc4[nH]c(=O)oc4c3)co2)[C@@H](c2ccc(F)cc2)C1 |  | 50.8 µM (active)
6 | Cc1nc(-c2ccc3c(c2)CCN(CCC2CCC(NC(=O)/C=C/c4ccc(F)cc4)CC2)CC3)no1 (configuration not stated) | inactive | 
7 | CCNc1cccc(C)c1 | inactive | 
8 | COc1cc(/C=C/C(=O)CC(=O)/C=C/c2ccc(O)c(OC)c2)ccc1O | inactive | 
9 | Cc1oc(-c2ccccc2)nc1CCOc1cccc2c1ccn2CCC(=O)O | inactive | 
10 | COc1cc(-c2nc(NC(=O)c3cc4cc(C)cc(C)c4n3CC(=O)O)sc2CCC2CCCCC2)c(OC)cc1Cl |  | 11.4 µM (active)
11 | COc1ccc(S(=O)(=O)N2C(=O)[C@@](c3ccccc3OC)(N3C[C@H](O)C[C@H]3C(=O)N(C)C)c3cc(Cl)ccc32)c(OC)c1 |  | 24.3 µM (active)
12 | Cc1ccc(C(C)C)c(O)c1 | inactive | 
13 | COc1cccc2c1C(=O)c1c(O)c3c(c(O)c1C2=O)C[C@@](O)(C(=O)CO)C[C@@H]3O[C@H]1C[C@H](N)[C@H](O)[C@H](C)O1 | inactive | 
14 | Cc1cccc(C)c1O | inactive | 
15 | CCCCCCC(=O)OCC | inactive | 
16 | COc1ccc(C)cc1N | inactive | 
17 | Clc1cc(Cl)c(Cl)cc1Cl | inactive | 
18 | CC1=C(/C=C/C(C)=C/C=C/C(C)=C/CO)C(C)(C)CCC1 | inactive | 
19 | O=C(N[C@@H](Cc1ccccc1)[C@@H](O)C(=O)N1C[C@@H](O)[C@@H](O)C1)c1cc2cc(Cl)ccc2[nH]1 |  | 55.2 µM (active)
20 | CCOc1ccc2c(c1)C(C)=CC(C)(C)N2 | inactive | 
21 | Oc1ccc2c(c1)OC[C@@H](N1CCC(O)(c3ccc(F)cc3)CC1)[C@H]2O | inactive | 
22 | Nc1nc(N)c2nc(CNc3ccc(C(=O)N[C@@H](CCC(=O)O)C(=O)O)cc3)cnc2n1 |  | 40.1 µM (active)
23 | CC(=O)OC/C=C(\C)CCC=C(C)C | inactive | 
24 | CCCCC(CC)COC(=O)CC(C(=O)OCC(CC)CCCC)S(=O)(=O)O (configuration not stated) |  | 67.3 µM (active)
25 | C1CCC(SSC2CCCCC2)CC1 |  | 92.3 µM (active)
26 | FC(F)(F)C(F)(F)C(F)(F)C(F)(F)C(F)(F)C(F)(F)CCI | inactive | 

Target: AR (gene 367) (UniProt P10275)
Sequence (P10275 whole entry, looked up): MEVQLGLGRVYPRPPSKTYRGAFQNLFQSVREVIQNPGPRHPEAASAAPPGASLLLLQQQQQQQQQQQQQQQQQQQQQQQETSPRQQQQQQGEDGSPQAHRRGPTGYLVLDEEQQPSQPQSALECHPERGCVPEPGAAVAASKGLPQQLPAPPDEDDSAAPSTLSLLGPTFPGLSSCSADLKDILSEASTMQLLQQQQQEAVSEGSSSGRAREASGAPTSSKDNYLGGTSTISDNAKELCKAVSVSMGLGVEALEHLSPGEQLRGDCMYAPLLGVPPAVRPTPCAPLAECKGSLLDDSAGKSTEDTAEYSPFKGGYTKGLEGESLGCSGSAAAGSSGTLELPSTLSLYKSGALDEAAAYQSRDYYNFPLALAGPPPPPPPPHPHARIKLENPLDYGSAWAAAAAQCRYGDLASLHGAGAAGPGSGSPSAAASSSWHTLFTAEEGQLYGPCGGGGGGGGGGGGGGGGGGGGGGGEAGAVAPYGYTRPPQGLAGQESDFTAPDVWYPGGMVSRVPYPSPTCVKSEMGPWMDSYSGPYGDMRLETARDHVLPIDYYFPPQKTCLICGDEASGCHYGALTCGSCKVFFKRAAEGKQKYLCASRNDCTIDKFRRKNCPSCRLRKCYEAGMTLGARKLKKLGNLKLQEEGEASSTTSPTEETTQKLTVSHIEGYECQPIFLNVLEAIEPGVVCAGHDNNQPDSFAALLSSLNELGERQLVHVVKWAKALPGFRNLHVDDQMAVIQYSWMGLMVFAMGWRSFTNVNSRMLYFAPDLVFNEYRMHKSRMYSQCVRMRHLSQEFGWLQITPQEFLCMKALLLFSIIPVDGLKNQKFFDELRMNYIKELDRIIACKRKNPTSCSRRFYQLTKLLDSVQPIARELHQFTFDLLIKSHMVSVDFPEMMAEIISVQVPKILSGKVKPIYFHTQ
Experiment: ACEA_AR_agonist_80hr: ACEA Biosciences xCELLigence Real-Time Cell Analysis on Androgen Receptor Agonism for Proliferation (AID 2283783);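 also: hits increase impedance growth signal above DMSO baseline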
How it was run: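 Eight concentrations, 1:4 serial dilution from a 100 uM final top, in biological duplicate. Impedance-based real-time growth of 22Rv1 cells after overnight baseline, recorded hourly and read at 80 hours. Controls: testosterone, MG132, assay media.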

Row | Structure (SMILES) | outcome
27 | COc1cc(/C=C/C(=O)CC(=O)/C=C/c2ccc(O)c(OC)c2)ccc1O | inactive
28 | Cc1cccc(C)c1O | inactive
29 | CCOc1ccc2c(c1)C(C)=CC(C)(C)N2 | inactive

System: not listed separately
Experiment: STM_H9_NormalizedViability: Cytotoxicity Assessment at 120 hours in the Stemina devTOX quickPredict H9 human embryonic stem cell (hESC)-based Assay (AID 2283784)
How it was run: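 Here, H9 cells received test compound with daily medium renewal. Each plate included methotrexate references (1uM, 5 nM), 0.1% DMSO and media blanks; CellTiter-Fluor RFU was normalized to DMSO.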

Row | Structure (SMILES) | AC50 | outcome
30 | Nc1ccccc1N | 2.01 µM (active) | 
31 | CN1CCN(Cc2cc(-c3ccc4[nH]c(=O)oc4c3)co2)[C@@H](c2ccc(F)cc2)C1 |  | inactive
32 | Cc1nc(-c2ccc3c(c2)CCN(CCC2CCC(NC(=O)/C=C/c4ccc(F)cc4)CC2)CC3)no1 (configuration not stated) |  | inactive
33 | Cc1oc(-c2ccccc2)nc1CCOc1cccc2c1ccn2CCC(=O)O |  | inactive
34 | COc1ccc(S(=O)(=O)N2C(=O)[C@@](c3ccccc3OC)(N3C[C@H](O)C[C@H]3C(=O)N(C)C)c3cc(Cl)ccc32)c(OC)c1 |  | inactive
35 | CC1=C(/C=C/C(C)=C/C=C/C(C)=C/CO)C(C)(C)CCC1 |  | inactive
36 | CCCCC(CC)COC(=O)CC(C(=O)OCC(CC)CCCC)S(=O)(=O)O (configuration not stated) |  | inactive

Target: AR (gene 367) (UniProt P10275)
Experiment: ACEA_AR_antagonist_80hr: ACEA Biosciences xCELLigence Real-Time Cell Analysis on Androgen Receptor Antagonism for Proliferation (AID 2283787);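 also: 22Rv1 human prostate cancer cells with growth followed by electrical impedance; hits lower the impedance growth signal relative to DMSO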
How it was run: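 Impedance-based real-time growth of 22Rv1 prostate cells, read 80 h after dosing. Eight concentrations, 1:4 series, top 100 uM final (0.5% DMSO), n = 2; signal decrease scored against DMSO.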

Row | Structure (SMILES) | AC50 | outcome
37 | Cc1nc(-c2ccc3c(c2)CCN(CCC2CCC(NC(=O)/C=C/c4ccc(F)cc4)CC2)CC3)no1 (configuration not stated) | 23.2 µM (active) | 
38 | COc1cc(/C=C/C(=O)CC(=O)/C=C/c2ccc(O)c(OC)c2)ccc1O | 25.9 µM (active) | 
39 | COc1cc(-c2nc(NC(=O)c3cc4cc(C)cc(C)c4n3CC(=O)O)sc2CCC2CCCCC2)c(OC)cc1Cl | 11.6 µM (active) | 
40 | COc1ccc(S(=O)(=O)N2C(=O)[C@@](c3ccccc3OC)(N3C[C@H](O)C[C@H]3C(=O)N(C)C)c3cc(Cl)ccc32)c(OC)c1 | 24 µM (active) | 
41 | COc1ccc(C)cc1N |  | inactive
42 | CCOc1ccc2c(c1)C(C)=CC(C)(C)N2 | 72.2 µM (active) | 
